# PMC11006913
# Where a chain is given by its changes, count along the chain named.
# Experiments:
# Test in all cases: PBM; 200 nM protein, PBS
# Settings in all cases: dsDNA, one strand shown
# [1] = target: SHOX (Homo sapiens, UniProt O15266 103-189)
# [2] = target: HOXA4 (Homo sapiens, UniProt Q00056 201-287, W262R)
# [3] = target: HOXA4 (Homo sapiens, UniProt Q00056 201-287, R217L)
# [4] = target: SHOX (Homo sapiens, UniProt O15266 103-189, R173C)
# [5] = target: HOXA4 (Homo sapiens, UniProt Q00056 201-287)
# Chain of HOXA4 (Homo sapiens, UniProt Q00056 201-287) (Q00056 201-287): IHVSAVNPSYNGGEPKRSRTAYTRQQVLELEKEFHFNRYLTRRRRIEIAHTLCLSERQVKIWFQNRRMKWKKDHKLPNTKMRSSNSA
# [6] = target: HOXA4 (Homo sapiens, UniProt Q00056 201-287, W262F)
# Chain of HOXA4 (Homo sapiens, UniProt Q00056 201-287, W262F) (Q00056 201-287 W262F): as the sequence (Q00056 201-287) above, with W62F counted along it
# [7] = target: HOXB9 (Homo sapiens, UniProt P17482 171-250, T197M)
# Chain of HOXB9 (Homo sapiens, UniProt P17482 171-250, T197M) (P17482 171-250 T197M): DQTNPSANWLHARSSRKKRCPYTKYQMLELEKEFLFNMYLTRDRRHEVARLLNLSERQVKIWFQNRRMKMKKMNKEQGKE
# [8] = target: HOXC10 (Homo sapiens, UniProt Q9NYD6 254-340)
# Chain of HOXC10 (Homo sapiens, UniProt Q9NYD6 254-340) (Q9NYD6 254-340): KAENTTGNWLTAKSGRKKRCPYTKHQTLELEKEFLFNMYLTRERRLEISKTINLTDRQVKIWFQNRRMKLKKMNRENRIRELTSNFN
# [9] = target: HOXB9 (Homo sapiens, UniProt P17482 171-250)
# Chain of HOXB9 (Homo sapiens, UniProt P17482 171-250) (P17482 171-250): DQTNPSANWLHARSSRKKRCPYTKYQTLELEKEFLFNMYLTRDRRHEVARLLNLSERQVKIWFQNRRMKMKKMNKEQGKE
# [10] = target: HOXC10 (Homo sapiens, UniProt Q9NYD6 254-340, K271E)
# Chain of HOXC10 (Homo sapiens, UniProt Q9NYD6 254-340, K271E) (Q9NYD6 254-340 K271E): as the sequence (Q9NYD6 254-340) above, with K18E counted along it
# [11] = target: HOXB9 (Homo sapiens, UniProt P17482 171-250, R186Q)
# Chain of HOXB9 (Homo sapiens, UniProt P17482 171-250, R186Q) (P17482 171-250 R186Q): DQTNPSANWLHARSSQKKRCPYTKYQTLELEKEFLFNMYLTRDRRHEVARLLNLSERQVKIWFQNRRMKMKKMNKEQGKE
# [12] = target: HOXB6 (Homo sapiens, UniProt P17509 132-218, K202E)
# Chain of HOXB6 (Homo sapiens, UniProt P17509 132-218, K202E) (P17509 132-218 K202E): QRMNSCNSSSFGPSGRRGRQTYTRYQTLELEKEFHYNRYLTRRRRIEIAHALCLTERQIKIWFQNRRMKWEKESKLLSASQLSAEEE
# [13] = target: HOXB6 (Homo sapiens, UniProt P17509 132-218)
# Chain of HOXB6 (Homo sapiens, UniProt P17509 132-218) (P17509 132-218): as the sequence (P17509 132-218 K202E) above, with E71K counted along it
# [14] = target: ALX4 (Homo sapiens, UniProt Q9H161 200-286)
# Chain of ALX4 (Homo sapiens, UniProt Q9H161 200-286) (Q9H161 200-286): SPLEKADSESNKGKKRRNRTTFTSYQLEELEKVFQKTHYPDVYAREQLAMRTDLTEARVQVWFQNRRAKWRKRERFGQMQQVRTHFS
# [15] = target: ALX4 (Homo sapiens, UniProt Q9H161 200-286, Q225E)
# Chain of ALX4 (Homo sapiens, UniProt Q9H161 200-286, Q225E) (Q9H161 200-286 Q225E): as the sequence (Q9H161 200-286) above, with Q26E counted along it
# [16] = target: ALX1 (Homo sapiens, UniProt Q15699 118-204, L144V)
# Chain of ALX1 (Homo sapiens, UniProt Q15699 118-204, L144V) (Q15699 118-204 L144V): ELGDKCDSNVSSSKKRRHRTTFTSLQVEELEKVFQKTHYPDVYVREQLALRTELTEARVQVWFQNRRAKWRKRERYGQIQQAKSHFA
# [17] = target: ALX1 (Homo sapiens, UniProt Q15699 118-204, L144R)
# Chain of ALX1 (Homo sapiens, UniProt Q15699 118-204, L144R) (Q15699 118-204 L144R): as the sequence (Q15699 118-204 L144V) above, with V27R counted along it
# [18] = target: VAX1 (Homo sapiens, UniProt Q5SQQ9 86-172)
# Chain of VAX1 (Homo sapiens, UniProt Q5SQQ9 86-172) (Q5SQQ9 86-172): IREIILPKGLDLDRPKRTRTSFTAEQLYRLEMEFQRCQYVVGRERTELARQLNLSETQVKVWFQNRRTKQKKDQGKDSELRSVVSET
# [19] = target: VAX1 (Homo sapiens, UniProt Q5SQQ9 86-172, T142I)
# Chain of VAX1 (Homo sapiens, UniProt Q5SQQ9 86-172, T142I) (Q5SQQ9 86-172 T142I): as the sequence (Q5SQQ9 86-172) above, with T57I counted along it
# [20] = target: ALX1 (Homo sapiens, UniProt Q15699 118-204)
# Chain of ALX1 (Homo sapiens, UniProt Q15699 118-204) (Q15699 118-204): as the sequence (Q15699 118-204 L144V) above, with V27L counted along it
# [21] = target: VAX1 (Homo sapiens, UniProt Q5SQQ9 86-172, K157R)
# Chain of VAX1 (Homo sapiens, UniProt Q5SQQ9 86-172, K157R) (Q5SQQ9 86-172 K157R): as the sequence (Q5SQQ9 86-172) above, with K72R counted along it
# [22] = target: T1, PAX4 (Homo sapiens, UniProt O43316 9-242, R200K)
# T1 sequence: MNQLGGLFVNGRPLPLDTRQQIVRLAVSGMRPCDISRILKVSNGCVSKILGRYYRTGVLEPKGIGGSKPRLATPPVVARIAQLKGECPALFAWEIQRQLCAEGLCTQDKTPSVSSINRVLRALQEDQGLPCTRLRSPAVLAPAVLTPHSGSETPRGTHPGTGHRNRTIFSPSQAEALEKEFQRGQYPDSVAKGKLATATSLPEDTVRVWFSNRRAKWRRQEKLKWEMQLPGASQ
# [23] = target: T2, PAX4 (Homo sapiens, UniProt O43316 9-242)
# T2 sequence: T1 sequence with K192R
# [24] = target: T3, PAX4 (Homo sapiens, UniProt O43316 9-242, R200Q)
# T3 sequence: T1 sequence with K192Q
# [25] = target: T4, PAX4 (Homo sapiens, UniProt O43316 9-242, F177V)
# T4 sequence: T1 sequence with F169V, K192R
# [26] = target: T5, PAX4 (Homo sapiens, UniProt O43316 9-242, F177Y)
# T5 sequence: T1 sequence with F169Y, K192R
# [27] = target: T6, PAX4 (Homo sapiens, UniProt O43316 9-242, R227W)
# T6 sequence: T1 sequence with K192R, R219W
# [28] = target: NKX3-2 (Homo sapiens, UniProt P78367 192-278, P234S)
# Chain of NKX3-2 (Homo sapiens, UniProt P78367 192-278, P234S) (P78367 192-278 P234S): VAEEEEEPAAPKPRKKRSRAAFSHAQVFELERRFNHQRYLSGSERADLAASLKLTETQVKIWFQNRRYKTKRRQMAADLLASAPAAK
# [29] = target: NKX3-2 (Homo sapiens, UniProt P78367 192-278)
# Chain of NKX3-2 (Homo sapiens, UniProt P78367 192-278) (P78367 192-278): as the sequence (P78367 192-278 P234S) above, with S43P counted along it
# [30] = target: ALX3 (Homo sapiens, UniProt O95076 139-225, N203Q)
# Chain of ALX3 (Homo sapiens, UniProt O95076 139-225, N203Q) (O95076 139-225 N203Q): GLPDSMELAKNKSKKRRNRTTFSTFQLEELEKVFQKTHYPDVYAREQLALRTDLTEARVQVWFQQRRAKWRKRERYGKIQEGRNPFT
# [31] = target: ALX3 (Homo sapiens, UniProt O95076 139-225)
# Chain of ALX3 (Homo sapiens, UniProt O95076 139-225) (O95076 139-225): as the sequence (O95076 139-225 N203Q) above, with Q65N counted along it
# [32] = target: ALX3 (Homo sapiens, UniProt O95076 139-225, L168Q)
# Chain of ALX3 (Homo sapiens, UniProt O95076 139-225, L168Q) (O95076 139-225 L168Q): as the sequence (O95076 139-225 N203Q) above, with L30Q, Q65N counted along it
# [33] = target: ALX3 (Homo sapiens, UniProt O95076 139-225, L168V)
# Chain of ALX3 (Homo sapiens, UniProt O95076 139-225, L168V) (O95076 139-225 L168V): as the sequence (O95076 139-225 N203Q) above, with L30V, Q65N counted along it
# [34] = target: ALX3 (Homo sapiens, UniProt O95076 139-225, N203S)
# Chain of ALX3 (Homo sapiens, UniProt O95076 139-225, N203S) (O95076 139-225 N203S): as the sequence (O95076 139-225 N203Q) above, with Q65S counted along it
# [35] = target: HOXA2 (Homo sapiens, UniProt O43364 129-215, R185T)
# Chain of HOXA2 (Homo sapiens, UniProt O43364 129-215, R185T) (O43364 129-215 R185T): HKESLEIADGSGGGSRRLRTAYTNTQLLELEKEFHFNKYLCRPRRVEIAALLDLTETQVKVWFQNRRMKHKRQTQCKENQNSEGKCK
# [36] = target: HOXA2 (Homo sapiens, UniProt O43364 129-215, R185K)
# Chain of HOXA2 (Homo sapiens, UniProt O43364 129-215, R185K) (O43364 129-215 R185K): as the sequence (O43364 129-215 R185T) above, with T57K counted along it
# [37] = target: HOXA2 (Homo sapiens, UniProt O43364 129-215, Y150S)
# Chain of HOXA2 (Homo sapiens, UniProt O43364 129-215, Y150S) (O43364 129-215 Y150S): as the sequence (O43364 129-215 R185T) above, with Y22S, T57R counted along it
# [38] = target: HOXA2 (Homo sapiens, UniProt O43364 129-215)
# Chain of HOXA2 (Homo sapiens, UniProt O43364 129-215) (O43364 129-215): as the sequence (O43364 129-215 R185T) above, with T57R counted along it
# [39] = target: MSX2 (Homo sapiens, UniProt P35548 130-214, R199I)
# Chain of MSX2 (Homo sapiens, UniProt P35548 130-214, R199I) (P35548 130-214 R199I): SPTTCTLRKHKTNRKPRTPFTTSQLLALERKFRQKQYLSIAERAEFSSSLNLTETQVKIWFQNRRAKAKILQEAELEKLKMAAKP
# [40] = target: MSX2 (Homo sapiens, UniProt P35548 130-214)
# Chain of MSX2 (Homo sapiens, UniProt P35548 130-214) (P35548 130-214): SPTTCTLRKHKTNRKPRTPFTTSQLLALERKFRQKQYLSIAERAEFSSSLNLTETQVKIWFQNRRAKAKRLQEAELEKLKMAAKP
# [41] = target: MSX2 (Homo sapiens, UniProt P35548 130-214, F161Y)
# Chain of MSX2 (Homo sapiens, UniProt P35548 130-214, F161Y) (P35548 130-214 F161Y): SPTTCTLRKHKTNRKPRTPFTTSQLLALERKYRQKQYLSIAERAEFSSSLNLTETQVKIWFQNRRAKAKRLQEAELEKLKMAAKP
# [42] = target: PITX2 (Homo sapiens, UniProt Q99697 72-157)
# Chain of SHOX (Homo sapiens, UniProt O15266 103-189) (O15266 103-189): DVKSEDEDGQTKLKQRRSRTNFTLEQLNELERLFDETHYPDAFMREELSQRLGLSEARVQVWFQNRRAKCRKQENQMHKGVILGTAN
# Chain of SHOX (Homo sapiens, UniProt O15266 103-189, R173C) (O15266 103-189 R173C): as the sequence (O15266 103-189) above, with R71C counted along it
# Chain of HOXA4 (Homo sapiens, UniProt Q00056 201-287, W262R) (Q00056 201-287 W262R): as the sequence (Q00056 201-287) above, with W62R counted along it
# Chain of HOXA4 (Homo sapiens, UniProt Q00056 201-287, R217L) (Q00056 201-287 R217L): as the sequence (Q00056 201-287) above, with R17L counted along it
sequence,measurement,setting,value
CTTATAGA,binding signal,[1],"8.03 upbm affinity estimate (log intensity, higher = more binding, comparable within an allelic series)"
CCCCGGGA,binding signal,[1],"7.25 upbm affinity estimate (log intensity, higher = more binding, comparable within an allelic series)"
same,binding signal,[2],"9.71 upbm affinity estimate (log intensity, higher = more binding, comparable within an allelic series)"
same,binding signal,[3],"9.86 upbm affinity estimate (log intensity, higher = more binding, comparable within an allelic series)"
same,binding signal,[4],"7.27 upbm affinity estimate (log intensity, higher = more binding, comparable within an allelic series)"
same,binding signal,[5],"9.8 upbm affinity estimate (log intensity, higher = more binding, comparable within an allelic series)"
same,binding signal,[6],"9.99 upbm affinity estimate (log intensity, higher = more binding, comparable within an allelic series)"
AGATATTG,binding signal,[1],"8.52 upbm affinity estimate (log intensity, higher = more binding, comparable within an allelic series)"
CGCTGACC,binding signal,[1],"7.27 upbm affinity estimate (log intensity, higher = more binding, comparable within an allelic series)"
same,binding signal,[7],"8.61 upbm affinity estimate (log intensity, higher = more binding, comparable within an allelic series)"
same,binding signal,[8],"10.1 upbm affinity estimate (log intensity, higher = more binding, comparable within an allelic series)"
same,binding signal,[9],"8.64 upbm affinity estimate (log intensity, higher = more binding, comparable within an allelic series)"
same,binding signal,[4],"7.24 upbm affinity estimate (log intensity, higher = more binding, comparable within an allelic series)"
same,binding signal,[10],"10.1 upbm affinity estimate (log intensity, higher = more binding, comparable within an allelic series)"
same,binding signal,[11],"8.66 upbm affinity estimate (log intensity, higher = more binding, comparable within an allelic series)"
CAGGGAGG,binding signal,[1],"6.88 upbm affinity estimate (log intensity, higher = more binding, comparable within an allelic series)"
same,binding signal,[2],"9.65 upbm affinity estimate (log intensity, higher = more binding, comparable within an allelic series)"
same,binding signal,[12],"8.81 upbm affinity estimate (log intensity, higher = more binding, comparable within an allelic series)"
same,binding signal,[3],"9.79 upbm affinity estimate (log intensity, higher = more binding, comparable within an allelic series)"
same,binding signal,[4],"7 upbm affinity estimate (log intensity, higher = more binding, comparable within an allelic series)"
same,binding signal,[5],"9.91 upbm affinity estimate (log intensity, higher = more binding, comparable within an allelic series)"
same,binding signal,[6],"9.86 upbm affinity estimate (log intensity, higher = more binding, comparable within an allelic series)"
same,binding signal,[13],"8.85 upbm affinity estimate (log intensity, higher = more binding, comparable within an allelic series)"
CCACCCGG,binding signal,[1],"7.19 upbm affinity estimate (log intensity, higher = more binding, comparable within an allelic series)"
same,binding signal,[14],"8.21 upbm affinity estimate (log intensity, higher = more binding, comparable within an allelic series)"
same,binding signal,[15],"8.29 upbm affinity estimate (log intensity, higher = more binding, comparable within an allelic series)"
same,binding signal,[16],"6.62 upbm affinity estimate (log intensity, higher = more binding, comparable within an allelic series)"
same,binding signal,[4],"7.17 upbm affinity estimate (log intensity, higher = more binding, comparable within an allelic series)"
same,binding signal,[17],"6.65 upbm affinity estimate (log intensity, higher = more binding, comparable within an allelic series)"
same,binding signal,[18],"7.3 upbm affinity estimate (log intensity, higher = more binding, comparable within an allelic series)"
same,binding signal,[19],"7 upbm affinity estimate (log intensity, higher = more binding, comparable within an allelic series)"
same,binding signal,[20],"6.35 upbm affinity estimate (log intensity, higher = more binding, comparable within an allelic series)"
same,binding signal,[21],"7.13 upbm affinity estimate (log intensity, higher = more binding, comparable within an allelic series)"
GGGAACCC,binding signal,[1],"7.2 upbm affinity estimate (log intensity, higher = more binding, comparable within an allelic series)"
same,binding signal,[22],"9.42 upbm affinity estimate (log intensity, higher = more binding, comparable within an allelic series)"
same,binding signal,[23],"9.42 upbm affinity estimate (log intensity, higher = more binding, comparable within an allelic series)"
same,binding signal,[24],"9.62 upbm affinity estimate (log intensity, higher = more binding, comparable within an allelic series)"
same,binding signal,[4],"7.06 upbm affinity estimate (log intensity, higher = more binding, comparable within an allelic series)"
same,binding signal,[25],"9.39 upbm affinity estimate (log intensity, higher = more binding, comparable within an allelic series)"
same,binding signal,[26],"9.36 upbm affinity estimate (log intensity, higher = more binding, comparable within an allelic series)"
same,binding signal,[27],"9.48 upbm affinity estimate (log intensity, higher = more binding, comparable within an allelic series)"
GTACAATA,binding signal,[1],"8.08 upbm affinity estimate (log intensity, higher = more binding, comparable within an allelic series)"
same,binding signal,[9],"9.8 upbm affinity estimate (log intensity, higher = more binding, comparable within an allelic series)"
same,binding signal,[11],"9.79 upbm affinity estimate (log intensity, higher = more binding, comparable within an allelic series)"
ACGGGGCC,binding signal,[1],"7.07 upbm affinity estimate (log intensity, higher = more binding, comparable within an allelic series)"
same,binding signal,[8],"10.1 upbm affinity estimate (log intensity, higher = more binding, comparable within an allelic series)"
same,binding signal,[4],"7.17 upbm affinity estimate (log intensity, higher = more binding, comparable within an allelic series)"
same,binding signal,[10],"10.1 upbm affinity estimate (log intensity, higher = more binding, comparable within an allelic series)"
same,binding signal,[28],"10.8 upbm affinity estimate (log intensity, higher = more binding, comparable within an allelic series)"
same,binding signal,[29],"10.8 upbm affinity estimate (log intensity, higher = more binding, comparable within an allelic series)"
CGCCGAGC,binding signal,[1],"7.14 upbm affinity estimate (log intensity, higher = more binding, comparable within an allelic series)"
same,binding signal,[22],"9.36 upbm affinity estimate (log intensity, higher = more binding, comparable within an allelic series)"
same,binding signal,[23],"9.47 upbm affinity estimate (log intensity, higher = more binding, comparable within an allelic series)"
same,binding signal,[30],"7.72 upbm affinity estimate (log intensity, higher = more binding, comparable within an allelic series)"
same,binding signal,[24],"9.48 upbm affinity estimate (log intensity, higher = more binding, comparable within an allelic series)"
same,binding signal,[4],"7.23 upbm affinity estimate (log intensity, higher = more binding, comparable within an allelic series)"
same,binding signal,[25],"9.31 upbm affinity estimate (log intensity, higher = more binding, comparable within an allelic series)"
same,binding signal,[31],"7.76 upbm affinity estimate (log intensity, higher = more binding, comparable within an allelic series)"
same,binding signal,[26],"9.32 upbm affinity estimate (log intensity, higher = more binding, comparable within an allelic series)"
same,binding signal,[32],"7.81 upbm affinity estimate (log intensity, higher = more binding, comparable within an allelic series)"
same,binding signal,[33],"7.74 upbm affinity estimate (log intensity, higher = more binding, comparable within an allelic series)"
same,binding signal,[27],"9.41 upbm affinity estimate (log intensity, higher = more binding, comparable within an allelic series)"
same,binding signal,[34],"7.79 upbm affinity estimate (log intensity, higher = more binding, comparable within an allelic series)"
CGCCGGCG,binding signal,[1],"7.07 upbm affinity estimate (log intensity, higher = more binding, comparable within an allelic series)"
same,binding signal,[35],"7.18 upbm affinity estimate (log intensity, higher = more binding, comparable within an allelic series)"
same,binding signal,[30],"7.92 upbm affinity estimate (log intensity, higher = more binding, comparable within an allelic series)"
same,binding signal,[4],"7.15 upbm affinity estimate (log intensity, higher = more binding, comparable within an allelic series)"
same,binding signal,[36],"10.2 upbm affinity estimate (log intensity, higher = more binding, comparable within an allelic series)"
same,binding signal,[31],"7.79 upbm affinity estimate (log intensity, higher = more binding, comparable within an allelic series)"
same,binding signal,[32],"7.73 upbm affinity estimate (log intensity, higher = more binding, comparable within an allelic series)"
same,binding signal,[33],"7.68 upbm affinity estimate (log intensity, higher = more binding, comparable within an allelic series)"
same,binding signal,[37],"10.3 upbm affinity estimate (log intensity, higher = more binding, comparable within an allelic series)"
same,binding signal,[34],"8.03 upbm affinity estimate (log intensity, higher = more binding, comparable within an allelic series)"
same,binding signal,[38],"7.22 upbm affinity estimate (log intensity, higher = more binding, comparable within an allelic series)"
GCCTTGCC,binding signal,[1],"7.17 upbm affinity estimate (log intensity, higher = more binding, comparable within an allelic series)"
same,binding signal,[39],"9.62 upbm affinity estimate (log intensity, higher = more binding, comparable within an allelic series)"
same,binding signal,[4],"7.18 upbm affinity estimate (log intensity, higher = more binding, comparable within an allelic series)"
same,binding signal,[40],"9.57 upbm affinity estimate (log intensity, higher = more binding, comparable within an allelic series)"
same,binding signal,[41],"9.57 upbm affinity estimate (log intensity, higher = more binding, comparable within an allelic series)"
ACTGGGGG,binding signal,[1],"7.05 upbm affinity estimate (log intensity, higher = more binding, comparable within an allelic series)"
same,binding signal,[22],"8.98 upbm affinity estimate (log intensity, higher = more binding, comparable within an allelic series)"
same,binding signal,[23],"9.06 upbm affinity estimate (log intensity, higher = more binding, comparable within an allelic series)"
same,binding signal,[39],"9.43 upbm affinity estimate (log intensity, higher = more binding, comparable within an allelic series)"
same,binding signal,[16],"6.32 upbm affinity estimate (log intensity, higher = more binding, comparable within an allelic series)"
same,binding signal,[24],"9.22 upbm affinity estimate (log intensity, higher = more binding, comparable within an allelic series)"
same,binding signal,[42],"7.95 upbm affinity estimate (log intensity, higher = more binding, comparable within an allelic series)"
same,binding signal,[4],"7.08 upbm affinity estimate (log intensity, higher = more binding, comparable within an allelic series)"
same,binding signal,[17],"6.52 upbm affinity estimate (log intensity, higher = more binding, comparable within an allelic series)"
same,binding signal,[25],"9.12 upbm affinity estimate (log intensity, higher = more binding, comparable within an allelic series)"
same,binding signal,[40],"9.41 upbm affinity estimate (log intensity, higher = more binding, comparable within an allelic series)"
same,binding signal,[26],"9.07 upbm affinity estimate (log intensity, higher = more binding, comparable within an allelic series)"
same,binding signal,[41],"9.45 upbm affinity estimate (log intensity, higher = more binding, comparable within an allelic series)"
same,binding signal,[27],"9.15 upbm affinity estimate (log intensity, higher = more binding, comparable within an allelic series)"
same,binding signal,[20],"6.23 upbm affinity estimate (log intensity, higher = more binding, comparable within an allelic series)"
